Source: PubChem (several laboratories)
Sampled rows, rich in hits. Any-hit rate of the full collection: about 0.79%.
AddAB inh: less growth of phage-infected E. coli with AddAB; 0.29% of 330,000 active; E. coli expressing H. pylori AddAB, absorbance growth; inhibition, % at 11.9 µM; in the data active = inhibition above about 12%
E coli growth-1: blocks Escherichia coli growth; OD600, 23 h; hits give low values; AID 1053175; OD600 absorbance (test concentration not listed); 0.21% of 330,000 active;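 active = OD600 absorbance below the run mean of sample wells minus 3.6 SD, in any replicate, cut at about 0.56 in these data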
AI-2 QS modul: modulators of Vibrio harveyi AI-2 quorum sensing system; Vibrio harveyi JMH597 AI-2 luminescence/OD600 ratio, 9 h; hits give low values; strain lacks LuxN and CqsS sensors; 0 = neutral-control median; activity change, % at 7.5 µM; 0.4% of 300,000 active; in the data active = activity change below about -75%, passing the limit was not always enough; inconclusive = no clear call, values can overlap the other calls;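 also: luminescence divided by OD600 gain over 9 h not by final OD600 alone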
E coli growth-2: reduces bacterial viability in AddAB counter-screen; E. coli V3065 growth, OD600 absorbance, 18 h; inhibition, % at 11.9 µM; 0.27% of 330,000 active;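 active = inhibition above the campaign's mean inhibition across all tested compounds plus 3 SD, cut at about 9.9% in these data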;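 also: uninfected addAB+ strain grown without phage in ampicillin broth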
phage Ecoli inh: E. coli growth loss with phage present; growth absorbance; 0.26% of 360,000 active; inhibition, % at 11.9 µM; AID 651602; in the data active = inhibition above about 11%
Tat transport: inhibitors of E. coli Tat protein transport. E. coli MC4100 TorA-mCherry Tat export, fluorescence. inhibition, % at 10 µM. 0.036% of 340,000 active. AID 488895;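 active = mean replicate inhibition at least 50% and at least half of replicates individually reaching 50%; inconclusive = only one of the two criteria met; inactive = neither criterion met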;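 also: exported cargo escapes ClpAP degradation while cytoplasmic cargo is degraded and loses fluorescence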
Each line names hits and unclear results; the compound was inactive in the other large screens; ! = repeats disagree.

c1ccc(CSc2nnc(-c3c[nH]c4ccccc34)o2)cc1	AI-2 QS modul -82
O=C1C=CC(=O)N1c1cccc(-c2ccccc2)c1	AI-2 QS modul -212
O=C(C1=CC(C2CC2)CC(OCCCCO)O1)N1CCOCC1 (configuration not stated)	none (no result: AddAB inh, AI-2 QS modul, E coli growth-2, phage Ecoli inh, Tat transport)
Cc1c2ccncc2cc2c1[nH]c1ccccc12	E coli growth-1 0.41 (no result: AddAB inh, AI-2 QS modul, E coli growth-2)
O=C(CN1C(=O)c2cccc3cccc1c23)Nc1ccc(S(=O)(=O)N2CCOCC2)cc1	AI-2 QS modul -96
O=C(Nc1cccc(Cl)c1)Nc1csc([N+](=O)[O-])c1	AI-2 QS modul -91 (no result: E coli growth-1)
CC1=CCC(C(C)(C)NC(=O)c2ccccc2)CC1=NO (configuration not stated)	none (no result: AddAB inh, AI-2 QS modul, E coli growth-2, phage Ecoli inh, Tat transport)
O=C(Nc1ccncc1)Nc1cccc(Cl)c1	none
O=C(O)CC1c2cc(C(F)(F)F)ccc2S(=O)(=O)N1C1CCN(Cc2ccccc2)CC1 (configuration not stated)	none (no result: AddAB inh, AI-2 QS modul, E coli growth-2, phage Ecoli inh, Tat transport)
COc1cc2c(cc1OC)CN(C(=S)Nc1ccccc1)CC2	none
COc1ccc(C=NNC(=O)CN(C2=NS(=O)(=O)c3ccccc32)c2ccccc2)cc1	none (no result: AddAB inh, AI-2 QS modul, E coli growth-2, phage Ecoli inh, Tat transport)
CCN1C(=NCCCOC(C)C)NC(CCc2ccccc2)C(C(=O)NCCCOC(C)C)C1C (configuration not stated)	none (no result: AddAB inh, AI-2 QS modul, E coli growth-2, phage Ecoli inh, Tat transport)
Cc1ccc(NC(=O)c2cc(S(=O)(=O)Nc3ccc(C)cc3)cs2)cc1	AI-2 QS modul -79
N/C(=N\OC(=O)C1CC1)c1ccc([N+](=O)[O-])s1	AI-2 QS modul -88 (no result: E coli growth-1)
COc1ccc(CCNS(=O)(=O)c2ccc(Br)s2)cc1	AI-2 QS modul -78
c1ccc(CNc2nc(NCc3ccccc3)c3ccccc3n2)cc1	E coli growth-1 0.44 (no result: phage Ecoli inh)
CCOCCc1nnc(NC(=O)CN2C(=O)c3ccccc3C2=O)s1	AI-2 QS modul -89
C=CCNC(=S)NC(=O)c1csc([N+](=O)[O-])c1	AI-2 QS modul -104
CCCCNS(=O)(=O)c1ccc(NC(=O)Cc2ccc(OC)cc2)cc1	AI-2 QS modul -96
O=C(Nc1ccccc1)Nc1ncc([N+](=O)[O-])s1	E coli growth-1 0.36, AI-2 QS modul -86 (no result: AddAB inh, E coli growth-2)
CCOC(=O)C1C2COc3cc(OC)ccc3C2N2C(=O)N(c3cccc(Cl)c3)C(=O)[C@]12C (some centres not stated)	none (no result: AddAB inh, AI-2 QS modul, E coli growth-2, phage Ecoli inh, Tat transport)
CC(C)CC1COCCS(=O)(=O)N1Cc1cccc(C(F)(F)F)c1 (configuration not stated)	none (no result: AddAB inh, AI-2 QS modul, E coli growth-2, phage Ecoli inh, Tat transport)
COC(=O)c1sccc1NN=Cc1ccc(OC)c(OC)c1OC	none (no result: AddAB inh, AI-2 QS modul, E coli growth-2, phage Ecoli inh, Tat transport)
COc1cccc(/C=N/Nc2ccnc(=O)[nH]2)c1O	E coli growth-2 13 (no result: E coli growth-1)
COc1ccc(CC(=O)Nc2cc(C)ccc2O)cc1OC	AI-2 QS modul -78
CN(C)C=Nc1nccc(-c2cccs2)n1	none (no result: AddAB inh, AI-2 QS modul, E coli growth-2, phage Ecoli inh, Tat transport)
CC(=NNc1cccc(C(=O)O)c1)c1ccc(Cl)s1	none (no result: AddAB inh, AI-2 QS modul, E coli growth-2, phage Ecoli inh, Tat transport)
Cc1cc(C)cc(N=Cc2ccc([N+](=O)[O-])s2)c1	E coli growth-1 0.54
CCOC(=O)C1C2COc3ccccc3C2N2C(=O)c3cc(C)ccc3NC(=O)[C@@]12C (some centres not stated)	none (no result: AddAB inh, AI-2 QS modul, E coli growth-2, phage Ecoli inh, Tat transport)
COc1ccc(C2CC(=O)C=C(c3cccc(Cl)c3)C2)cc1 (configuration not stated)	none (no result: AddAB inh, AI-2 QS modul, E coli growth-2, phage Ecoli inh, Tat transport)
CNCC(CC1CCCCC1)NCC(CC(C)C)NCCc1cccc(C(F)(F)F)c1 (configuration not stated)	E coli growth-1 0.068 (no result: AddAB inh, AI-2 QS modul, E coli growth-2, phage Ecoli inh, Tat transport)
COc1ccc2c3c(cccc13)C(=O)N(O)C2=O	E coli growth-1 0.38
Cc1cc(C(=O)NN=Cc2ccc([N+](=O)[O-])s2)n[nH]1	E coli growth-1 0.46 (no result: AddAB inh, AI-2 QS modul, E coli growth-2, phage Ecoli inh, Tat transport)
COC(=O)C1=C(C)N(CC2CC2)C(=NCc2cc(OC)c(OC)c(OC)c2)NC1c1ccccc1 (configuration not stated)	none (no result: AddAB inh, AI-2 QS modul, E coli growth-2, phage Ecoli inh, Tat transport)
O=c1nccc(N/N=C/c2ccccc2O)[nH]1	none (no result: AddAB inh, E coli growth-1, E coli growth-2)
CCOc1ccc(-c2c(C(=O)NN=Cc3c[nH]c4ccccc34)nnn2-c2nonc2N)cc1	none (no result: AddAB inh, AI-2 QS modul, E coli growth-2, phage Ecoli inh, Tat transport)
O=c1[nH]c(=O)n(C2OC(CO)C(O)C2O)cc1F (configuration not stated)	none (no result: AddAB inh, E coli growth-1, AI-2 QS modul, E coli growth-2, phage Ecoli inh)
CC(C)(C)C(=O)O/N=C(\N)c1ccc([N+](=O)[O-])s1	AI-2 QS modul -84 (no result: E coli growth-1)
Clc1ccc2c(c1)c1ccccc1n2CN1CCOCC1	E coli growth-1 0.52
CCOC(=O)C(N=Nc1c(C)n(C)n(-c2ccccc2)c1=O)=C(O)c1ccccc1	none (no result: AddAB inh, AI-2 QS modul, E coli growth-2, phage Ecoli inh, Tat transport)
COc1ccc(C=NN=C2SCC(=O)N2Cc2ccccc2)cc1	none (no result: AddAB inh, AI-2 QS modul, E coli growth-2, phage Ecoli inh, Tat transport)
CCN(CC)C(=O)COc1ccc(C(C)=NNc2ncc(Cl)cc2Cl)cc1	none (no result: AddAB inh, AI-2 QS modul, E coli growth-2, phage Ecoli inh, Tat transport)
Nc1nc(Cl)nc2c1ncn2C1CC(O)C(CO)O1 (configuration not stated)	AI-2 QS modul -91
Cc1cc2c([nH]c3ccccc32)c(C)n1	none
Nc1nc(Nc2ccccc2)nc(NCc2ccco2)c1[N+](=O)[O-]	none
c1ccc2nc(SCc3cn4ccccc4n3)cnc2c1	none
CCn1cc(C(=O)NCCC(=O)OC)c(=O)c2cc3c(cc21)OCO3	none
O=C(CN1C(=O)c2cccc3cccc1c23)Nc1ccc(S(=O)(=O)Nc2nccs2)cc1	AI-2 QS modul -96
COc1cccc(C=NNC(=O)CNC(=O)CCc2ccccc2)c1O	none (no result: AddAB inh, AI-2 QS modul, E coli growth-2, phage Ecoli inh, Tat transport)
O=[N+]([O-])c1ccc(N=Nc2c(Cl)cc(O)cc2Cl)cc1	E coli growth-1 0.4
Nc1ncn(C2O[C@H](CO)[C@@H](O)[C@H]2O)c(=O)n1 (some centres not stated)	AddAB inh 97, E coli growth-2 96 (no result: E coli growth-1, AI-2 QS modul, phage Ecoli inh, Tat transport)
CCOCCc1nnc(NC(=O)Cc2ccccc2)s1	none
Cc1cc(=O)[nH]c(N=N/C(=N/Nc2ccccc2C)c2ccccc2)n1	none (no result: E coli growth-1)
COc1cc2c(cc1OC)CN(C(=S)Nc1ccccc1Cl)CC2	E coli growth-1 0.43
O=C(CCl)Nc1ccc(S(=O)(=O)Nc2nccs2)cc1	none
O=C(C=NO)Nc1ccccc1	none (no result: AddAB inh, AI-2 QS modul, E coli growth-2, phage Ecoli inh, Tat transport)
Clc1ccc2c(c1)c1cc(Cl)ccc1n2CN1CCOCC1	E coli growth-1 0.088
CCCCCCCCCn1c2c(c(=N)c3c1CCC3)CCC2	E coli growth-1 0.49, E coli growth-2 10 (no result: phage Ecoli inh)
Cc1ccc(CCC(=O)Nc2ccc(C)c(C)c2)o1	AI-2 QS modul -79
Fc1ccc(Nc2nc(NCc3ccco3)c3ccccc3n2)cc1	E coli growth-1 0.36
Cc1nnc(SCC2=C(C(=O)O)N3C(=O)C(NC(=O)Cn4nc(C(F)F)c(Cl)c4C)C3SC2)s1 (configuration not stated)	none
Brc1cccc(OCCSc2ncccn2)c1	AI-2 QS modul -82
Nc1nnc(SCCOc2cccc(Br)c2)s1	AI-2 QS modul -79
NC(=O)c1ccc(N=Cc2ccc([N+](=O)[O-])s2)cc1	E coli growth-1 0.35 (no result: AI-2 QS modul)
c1ccc2c(-c3nnc(SCc4cn5ccccc5n4)o3)c[nH]c2c1	none
CC(=NNC(=O)c1ccccc1Cl)c1ccccn1	none (no result: AddAB inh, AI-2 QS modul, E coli growth-2, phage Ecoli inh, Tat transport)
Nc1nc(F)nc2c1ncn2C1OC(CO)C(O)C1O (configuration not stated)	E coli growth-1 0.45! (no result: AddAB inh, AI-2 QS modul, E coli growth-2, phage Ecoli inh, Tat transport)
